UGM FP inh = blocks M. tuberculosis UGM enzyme; P9WIQ1; purified UGM, fluorescence polarization probe displacement; inhibition, % at 10 µM; actives 0.06% (n = 320,000); AID 504406; in the data active means inhibition above about 10%, passing the limit was not always enough; inconclusive means no clear call, values can overlap the other calls
Target sequence (P9WIQ1 whole entry, looked up): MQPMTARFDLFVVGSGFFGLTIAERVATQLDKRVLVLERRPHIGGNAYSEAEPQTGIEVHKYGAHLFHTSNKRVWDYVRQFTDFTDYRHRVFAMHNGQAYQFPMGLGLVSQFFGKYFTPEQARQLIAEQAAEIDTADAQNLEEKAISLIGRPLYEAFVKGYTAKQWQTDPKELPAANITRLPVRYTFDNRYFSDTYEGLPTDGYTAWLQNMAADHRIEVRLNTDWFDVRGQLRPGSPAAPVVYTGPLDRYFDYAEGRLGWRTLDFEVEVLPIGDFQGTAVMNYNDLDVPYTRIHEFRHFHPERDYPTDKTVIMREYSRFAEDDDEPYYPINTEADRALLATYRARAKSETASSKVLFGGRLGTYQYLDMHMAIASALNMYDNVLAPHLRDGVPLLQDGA
TcdB GH inh = TcdB glycohydrolase inhibition; AID 652162; P18177; actives 0.24% (n = 350,000); TcdB glycohydrolase enzymatic assay, plate reader; inhibition, % at 9.99 µM; in the data active means inhibition above about 10%
Rv3671c protease = inhibits the M. tuberculosis serine protease Rv3671c. P9WHR9. inhibition, % at 5.96 µM. actives 0.048% (n = 320,000). AID 2606; in the data active means inhibition above about 38%;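 further: extracellular domain of Rv3671c used as enzyme; 0% = enzyme with DMSO and 100% = no enzyme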
RecA intein inh = inhibitors of M. tuberculosis RecA intein splicing | actives 0.75% (n = 290,000) | inhibition, % (no concentration beside the values) | AID 2221 | P9WHJ3 | cell-free RecA intein splicing, fluorescence; in the data active means inhibition above about 30%; inconclusive means no clear call, values can overlap the other calls;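 further: 0% = vehicle wells and 100% = reference inhibitor control wells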
BioA inh = blocks M. tuberculosis BioA enzyme activity | actives 0.096% (n = 360,000) | AID 602481 | inhibition, % at 9.99 µM | purified M. tuberculosis BioA enzyme, plate reader; in the data active means inhibition above about 40%; inconclusive means no clear call, values can overlap the other calls
FadD28 binding = inhibitors of Mycobacterium tuberculosis FadD28 bisubstrate binding | AID 588549 | actives 0.22% (n = 360,000) | inhibition, % at 12.5 µM | FadD28 bisubstrate probe binding, fluorescence polarization; in the data active means inhibition above about 8.5%, passing the limit was not always enough; inconclusive means no clear call, values can overlap the other calls
* marks the source's active call; other numbers are inactive results; ? = inconclusive; . = not tested or not shown. The list is not random: actives were taken first. Their share in the collection is about 0.97%.

SMILES	UGM FP inh	TcdB GH inh	Rv3671c protease	RecA intein inh	BioA inh	FadD28 binding
CC(C)NC(=O)Nc1ccc2c(c1)C(=O)N([C@@H](C)CO)C[C@H](C)[C@@H](CN(C)Cc1ccc(C(F)(F)F)cc1)OCCCC[C@@H](C)O2	.	1	.	.	2	.
C[C@H](O)C#Cc1ccc2c(c1)O[C@H](CN(C)C(=O)C1CCCCC1)[C@H](C)CN([C@H](C)CO)S2(=O)=O	.	-1	.	.	2	.
Cc1ccc(-c2cc(C(=O)OC3CCOC3=O)c3ccccc3n2)c(C)c1 (stereo unspecified)	0	18*	4	1	0	-12
CC(=O)Oc1ccc(N(C(C)=O)S(=O)(=O)c2ccccc2)c2ccccc12	.	2	.	.	1	-1
O=C(O)c1ccc2c(c1)[C@@H]1C=CC[C@@H]1[C@H](c1ccccn1)N2	1	.	28	9	-1	19*
O=C(CCN1CCCCC1)NCC[C@H]1CC[C@@H](NC(=O)C2CCCC2)[C@@H](CO)O1	.	0	.	.	2	.
C=CCn1c(SCCN2C(=O)c3ccccc3C2=O)nc2scc(-c3ccc(F)cc3)c2c1=O	.	1	.	.	.	-1
Cc1ccc(C(=O)NCC(=O)Nc2cc(C)ccn2)cc1	-2	1	-3	-4	0	-4
CCCNC(=O)N1CC2(CCN(C(=O)C3CCCCC3)CC2)c2c([nH]c3cc(OC)ccc23)[C@@H]1CO	.	-1	.	.	.	.
O=C(N=c1ccn(-c2nc3ccccc3nc2NS(=O)(=O)c2ccc(Cl)cc2)cc1)c1ccccc1Cl	34*	.	1	-7	.	.
C[C@@H]1CN([C@H](C)CO)C(=O)c2cccc(N(C)C)c2O[C@@H]1CN(C)C(=O)Nc1ccc(C(F)(F)F)cc1	.	13*	.	.	-2	.
CC=Cc1ccc2n(c1=O)C[C@@H]1[C@@H](CO)[C@H](C(=O)N3CCOCC3)N(Cc3ccccc3OC)[C@H]21 (mixture of isomers)	.	0	.	.	-1	.
C/C(=C/CCC(C)[C@H]1CC[C@@]2(C)C3=C(CC[C@]12C)[C@@]1(C)CCC(=O)C(C)(C)[C@@H]1CC3)C(=O)O (stereo partly specified)	4	1	-7	42*	1	-1
Cc1cc(C(=O)CSc2nc(N)cc(N)n2)c(C)n1CC1CCCO1 (stereo unspecified)	2	0	0	.	4	0
Cc1cccc(-c2nnc(SCC#N)n2Cc2ccccc2)c1	-1	.	1	3	15	-3
O=C1C=CC(=O)C2C1C1(Cl)C(Cl)=C(Cl)C2(Cl)C1(Cl)Cl (stereo unspecified)	.	-2	.	.	9	37*
C/C(=N\NC(=O)CSc1nnc(C)s1)c1ccc(O)cc1	-1	-14	-7	1	.	-3
COc1ccccc1C1NC(=O)NC(C)=C1C(=O)OC1CCCCC1 (stereo unspecified)	-2	11*	5	-6	2	-1
CC(c1ccc(O)cc1)(c1ccc(O)cc1)c1ccc(CCBr)cc1	0	-1	-6	31*	4	-11
O=C(Nc1cccnc1)c1ccc(-c2ccccc2)cc1	-1	1	-3	4	.	-3
O=[N+]([O-])c1ccc(/C=C/c2ccc3cccc(O)c3n2)cc1	-1	-1	9	1	-5	-2
COc1ccccc1S(=O)(=O)N[C@@H]1CC[C@H](CC(=O)NCc2cc(F)cc(F)c2)O[C@H]1CO	.	2	.	.	.	.
Cc1cccc(N/C=C/C(=C(C#N)C#N)N(C)C)c1	0	.	7	-4	.	11*
COc1cc(Cn2nnc3ccccc32)ccc1O	-2	18*	-1	-3	1	-3
CC1=NN(c2cccc(C(=O)O)c2)C(=O)/C1=C\C=C\c1ccco1	0	.	2	4	-1	11*
SMILES	UGM FP inh	TcdB GH inh	Rv3671c protease	RecA intein inh	BioA inh	FadD28 binding
CC1=NN(c2ccccc2)C(=O)/C1=C\c1c(C)[nH]n(-c2ccccc2)c1=O	-3	.	-6	18	-1	1
COc1ccccc1NC(=O)C1CCN(S(=O)(=O)c2cccs2)CC1	17*	0	4	.	-1	1
O=C(Nc1ccc(N2CCOCC2)c2nonc12)C1CCCC1	1	.	-2	2	-2	-4
Cc1cc(Br)c2c(c1)/C(=C/C(=O)c1cccs1)C(=O)N2	-2	1	-9	78*	.	-4
O=C1NC(=S)S/C1=C\c1cc(Cl)cc(Cl)c1O	.	-1	.	.	4	33*
O=C(NN1C(=O)/C(=C/C=C/c2ccccc2)SC1=S)c1ccncc1	-6	2	-4	5	.	-2
CCN(CC)C1=CC2=CC(=C(C#N)C#N)CCC2CC1 (stereo unspecified)	-1	0	4	-16	.	1
